# Laboratory results as given in PubChem BioAssay (Tox21).
# Inconclusive results are not listed. Where a call stands in place of a potency, no number is given. The source made the active and inactive calls. Unless noted, the call rests on the fitted dose curve; in most records, active means well fitted curve in the direction sought with a large enough effect in the repeat runs; inconclusive means weak or mixed curves; inactive means no such curve, though single readings can be large; an effect the other way counts as inactive or inconclusive.
# What was measured:
# [1] = qHTS assay to identify small molecule antagonists of the peroxisome proliferator-activated receptor gamma (PPARg) signaling pathway - cell viability counter screen (AID 743194); further: nearly all actives have a fitted effect of over 55% in size
# Outline: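 Viability was measured as CellTiter-Glo luminescence in GeneBLAzer PPARg UAS-bla HEK293H cells. These cells had been exposed 17 h at 37 C to compounds together with rosiglitazone at 50 nM final, with the beta-lactamase readout taken in the same wells.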
# [2] = qHTS assay for small molecule agonists of the antioxidant response element (ARE) signaling pathway - cell viability counter screen (AID 743203; calls by dose curve; further: nearly all actives have a fitted effect of over 55% in size)
# Outline: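 ATP content via CellTiter-Glo luminescence served as the viability measure. Cells: ARE-bla HepG2, 2,000 per well. Exposure: 16 hrs, 37C/5% CO2.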
# [3] = qHTS assay for small molecule activators of the heat shock response signaling pathway (AID 743210; active means well fitted activation curve with a large enough effect in the signal ratio in the repeat runs, with a control signal flat, not every such curve was filed as active; the % refers to the signal ratio; further: series mostly up to about 63 µM)
# Outline: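 Compound exposure lasted 5 h at 37 C in HeLa cells carrying a heat-shock-element-driven beta-lactamase reporter. Read-out: fluorescence intensity after 2.5 h room-temperature loading with LiveBLAzer B/G FRET substrate.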
# [4] = qHTS assay to identify small molecule agonists of the peroxisome proliferator-activated receptor delta (PPARd) signaling pathway - cell viability counter screen (AID 743211); further: nearly all actives have a fitted effect of over 55% in size
# Outline: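 Viability was measured as CellTiter-Glo luminescence (30 min, room temperature) in the same wells as the beta-lactamase readout. GeneBLAzer PPARd UAS-bla HEK293H cells received compound after 5 h plating and were incubated 17 h at 37 C.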
# [5] = qHTS assay to identify small molecule agonists of the farnesoid-X-receptor (FXR) signaling pathway - cell viability counter screen (AID 743218); further: nearly all actives have a fitted effect of over 45% in size
# Outline: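 Quantitative HTS counter screen measuring ATP-based viability via CellTiter-Glo luminescence in HEK 293T cells carrying a UAS-driven beta-lactamase reporter, after 16 h compound exposure at 37 C.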
# [6] = qHTS assay to identify small molecule antagonists of the farnesoid-X-receptor (FXR) signaling pathway - cell viability counter screen (AID 743221; active means well fitted cell-killing curve with a large enough effect in the repeat runs, not every such curve was filed as active; further: nearly all actives have a fitted effect of over 50% in size)
# Outline: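 Cytotoxicity counter screen run in the FXR-bla reporter wells: HEK 293T cells exposed to compound with 50 uM (final) chenodeoxycholic acid for 16 h, 37 C, then viability measured by CellTiter-Glo luminescence after 30 min, room temperature.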
# [7] = molecular target: Vitamin D3 receptor (Homo sapiens) (UniProt P11473); test: qHTS assay to identify small molecule agonists of the vitamin D receptor (VDR) signaling pathway (AID 743222; calls by dose curve)
# Outline: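 Tox21 cell reporter format: VDR-bla line, 16 h compound exposure in 5% CO2 at 37C, then fluorescence intensity after 2 h with LiveBLAzer B/G FRET substrate.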
# [8] = molecular target: Vitamin D3 receptor (Homo sapiens) (UniProt P11473); test: qHTS assay to identify small molecule antagonists of the vitamin D receptor (VDR) signaling pathway (AID 743223; active means well fitted inhibition curve with a large enough effect in the signal ratio in the repeat runs, not every such curve was filed as active; the % refers to the signal ratio)
# Outline: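 Antagonist mode: compound added to VDR-bla cells alongside agonist 1alpha,25-dihydroxyvitamin D3 (3 nM final), incubation 16 h at 37C. Read-out is LiveBLAzer FRET fluorescence, 2 h at room temperature.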
# [9] = qHTS assay to identify small molecule that activate the aryl hydrocarbon receptor (AhR) signaling pathway - cell viability counter screen (AID 743086);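 further: HepG2 liver cells carrying the AhR DRE luciferase reporter; series mostly up to about 70 µM; nearly all actives have a fitted effect of over 45% in size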
# Outline: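 Cytotoxicity counter screen: CellTiter-Fluor signal (30 min, 37 C) in 4000 HepG2 cells/well carrying the DRE-luciferase reporter, following 24 h compound exposure at 37 C.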
# [10] = qHTS assay for small molecule agonists of the antioxidant response element (ARE) signaling pathway (AID 743202; active means well fitted activation curve with a large enough effect in the signal ratio in the repeat runs, not every such curve was filed as active; the % refers to the signal ratio; further: potency means the concentration at half of the fitted maximal effect)
# Outline: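 After 16 hours of compound treatment at 37 C, HepG2 cells with a stably integrated ARE-driven beta-lactamase reporter were loaded 2 hours at room temperature with LiveBLAzer B/G FRET substrate and fluorescence intensity measured.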
# [11] = qHTS assay for small molecule activators of the heat shock response signaling pathway - cell viability counter screen (AID 743209); further: nearly all actives have a fitted effect of over 50% in size
# Outline: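 Compounds dissolved in DMSO were added to overnight-plated HSE-bla HeLa cells and left 5 h at 37 C. Cell viability was quantified by luminescence using CellTiter-Glo.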
# [12] = molecular target: Peroxisome proliferator-activated receptor delta (Homo sapiens) (UniProt Q03181); test: qHTS assay to identify small molecule agonists of the peroxisome proliferator-activated receptor delta (PPARd) signaling pathway (AID 743212; calls by dose curve)
# Outline: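 Beta-lactamase reporter readout: a ratiometric FRET signal from the LiveBLAzer substrate after 2 h at room temperature. Compound exposure at 37 °C in PPARδ-bla HEK293H cells driven by an upstream activator sequence.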
# [13] = qHTS assay to identify small molecule antagonists of the peroxisome proliferator-activated receptor delta (PPARd) signaling pathway - cell viability counter screen (AID 743213); further: nearly all actives have a fitted effect of over 50% in size
# Outline: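 Agonist-stimulated (L165041, 300 nM final) HEK293H PPARd UAS-bla cells are exposed to compounds for 17 h at 37 C, and ATP-based luminescence (CellTiter-Glo) from the same wells reports cytotoxicity.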
# [14] = molecular target: Peroxisome proliferator-activated receptor delta (Homo sapiens) (UniProt Q03181); test: qHTS assay to identify small molecule antagonists of the peroxisome proliferator-activated receptor delta (PPARd) signaling pathway (AID 743215; active means well fitted inhibition curve with a large enough effect in the signal ratio in the repeat runs, not every such curve was filed as active; the % refers to the signal ratio; further: series mostly up to about 62 µM)
# Outline: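 Here, a reporter line (HEK293H, beta-lactamase under a UAS) measures PPARd signaling. Compounds are tested against agonist L165041 at 300 nM final concentration over 17 h at 37 C, with fluorescence read after substrate.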
# [15] = molecular target: Bile acid receptor (Homo sapiens) (UniProt Q96RI1); test: qHTS assay to identify small molecule antagonists of the farnesoid-X-receptor (FXR) signaling pathway (AID 743217; active means well fitted inhibition curve with a large enough effect in the signal ratio in the repeat runs, not every such curve was filed as active; the % refers to the signal ratio)
# Outline: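 Test compounds are pin-transferred onto FXR-bla HEK 293T cells, then chenodeoxycholic acid is added at 50 uM final. After 16 h at 37 °C, LiveBLAzer B/G substrate is applied for 2 h at room temperature and fluorescence read.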
# [16] = molecular target: Bile acid receptor (Homo sapiens) (UniProt Q96RI1); test: qHTS assay to identify small molecule agonists of the farnesoid-X-receptor (FXR) signaling pathway (AID 743220; active means well fitted activation curve with a large enough effect in the signal ratio in the repeat runs, not every such curve was filed as active; the % refers to the signal ratio)
# Outline: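 FXR-UAS-bla HEK 293T cells carrying a UAS-driven beta-lactamase reporter were plated for 5 h at 37C/5% CO2, then exposed to DMSO-dissolved Tox21 10K compounds for 16 h at 37C. A LiveBLAzer B/G FRET substrate was loaded for 2 h at room temperature before fluorescence reading.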
# [17] = molecular target: Aryl hydrocarbon receptor (Homo sapiens) (UniProt P35869); test: qHTS assay to identify small molecule that activate the aryl hydrocarbon receptor (AhR) signaling pathway (AID 743085); further: nearly all actives have a fitted effect of over 15% in size; further: potency means the concentration at half of the fitted maximal effect;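 on activation: HG2L7.5c1 human HepG2 liver cells with stably integrated DRE-driven firefly reporter; series mostly up to about 70 µM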
# Outline: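 Luminescence (ONE-Glo) from a dioxin-responsive-element luciferase reporter in HG2L7.5c1 HepG2 cells after 24 hr compound exposure at 37C; viability measured by CellTiter-Fluor fluorescence beforehand.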
# [18] = molecular target: Peroxisome proliferator-activated receptor gamma (Homo sapiens) (UniProt P37231); test: qHTS assay to identify small molecule agonists of the peroxisome proliferator-activated receptor gamma (PPARg) signaling pathway (AID 743094; active means well fitted activation curve with a large enough effect in the signal ratio in the repeat runs, not every such curve was filed as active; the % refers to the signal ratio)
# Outline: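 Agonism was assessed in a beta-lactamase reporter system, HEK293H cells with a stably integrated UAS-bla construct under PPARg control; the 17 h treatment at 37C preceded a 1 h room-temperature FRET substrate read.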
# [19] = qHTS assay to identify aromatase inhibitors - cell viability counter screen (AID 743084);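 further: cells stimulated with testosterone during compound exposure; nearly all actives have a fitted effect of over 55% in size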
# [20] = molecular target: Peroxisome proliferator-activated receptor gamma (Homo sapiens) (UniProt P37231); test: qHTS assay to identify small molecule antagonists of the peroxisome proliferator-activated receptor gamma (PPARg) signaling pathway (AID 743191; calls by dose curve; further: nearly all actives have a fitted effect of over 30% in size; further: potency means the concentration at half of the fitted maximal effect)
# Outline: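 Beta-lactamase reporter under UAS control in HEK293H PPARg-bla cells; compound treatment 17 h at 37C. Read-out: fluorescence intensity after 1 h room-temperature incubation with LiveBLAzer B/G FRET substrate.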
# Sequence of Aryl hydrocarbon receptor (Homo sapiens) (P35869 whole entry, looked up): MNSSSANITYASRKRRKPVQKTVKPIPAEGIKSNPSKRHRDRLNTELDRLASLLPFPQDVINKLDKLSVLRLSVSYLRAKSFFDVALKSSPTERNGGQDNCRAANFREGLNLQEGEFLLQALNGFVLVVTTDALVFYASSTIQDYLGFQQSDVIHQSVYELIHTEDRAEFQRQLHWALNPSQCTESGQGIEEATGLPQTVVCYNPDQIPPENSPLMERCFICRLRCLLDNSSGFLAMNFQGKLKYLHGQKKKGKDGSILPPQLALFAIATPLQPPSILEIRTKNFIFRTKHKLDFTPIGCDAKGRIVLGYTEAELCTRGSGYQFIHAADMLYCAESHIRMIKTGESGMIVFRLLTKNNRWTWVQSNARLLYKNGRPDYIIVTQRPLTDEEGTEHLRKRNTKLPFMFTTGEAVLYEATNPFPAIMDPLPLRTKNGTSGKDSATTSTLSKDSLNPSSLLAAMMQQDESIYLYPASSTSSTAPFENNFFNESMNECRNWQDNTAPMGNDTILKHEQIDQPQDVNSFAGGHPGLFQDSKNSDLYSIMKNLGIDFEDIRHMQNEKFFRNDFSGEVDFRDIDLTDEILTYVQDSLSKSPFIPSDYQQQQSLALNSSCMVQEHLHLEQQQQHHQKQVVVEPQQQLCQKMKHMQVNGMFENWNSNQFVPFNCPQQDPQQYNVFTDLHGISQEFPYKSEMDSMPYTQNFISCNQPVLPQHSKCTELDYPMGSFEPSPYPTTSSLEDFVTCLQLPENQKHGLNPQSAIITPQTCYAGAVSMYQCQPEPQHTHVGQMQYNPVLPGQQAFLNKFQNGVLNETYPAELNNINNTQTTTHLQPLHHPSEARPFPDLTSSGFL
# Sequence of Bile acid receptor (Homo sapiens) (Q96RI1 whole entry, looked up): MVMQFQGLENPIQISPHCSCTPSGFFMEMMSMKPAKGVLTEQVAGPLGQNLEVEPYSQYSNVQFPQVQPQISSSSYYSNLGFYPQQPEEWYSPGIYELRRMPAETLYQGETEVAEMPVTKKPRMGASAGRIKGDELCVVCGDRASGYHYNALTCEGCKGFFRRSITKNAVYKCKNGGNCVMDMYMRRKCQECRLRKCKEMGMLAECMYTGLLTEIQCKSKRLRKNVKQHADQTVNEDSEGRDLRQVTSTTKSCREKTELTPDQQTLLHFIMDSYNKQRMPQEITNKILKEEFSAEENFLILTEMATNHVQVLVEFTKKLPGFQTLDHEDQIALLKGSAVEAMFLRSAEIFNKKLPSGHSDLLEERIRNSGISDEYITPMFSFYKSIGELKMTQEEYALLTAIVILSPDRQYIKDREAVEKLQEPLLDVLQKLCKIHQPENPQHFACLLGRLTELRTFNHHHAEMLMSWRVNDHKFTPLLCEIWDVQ
# Sequence of Peroxisome proliferator-activated receptor delta (Homo sapiens) (Q03181 whole entry, looked up): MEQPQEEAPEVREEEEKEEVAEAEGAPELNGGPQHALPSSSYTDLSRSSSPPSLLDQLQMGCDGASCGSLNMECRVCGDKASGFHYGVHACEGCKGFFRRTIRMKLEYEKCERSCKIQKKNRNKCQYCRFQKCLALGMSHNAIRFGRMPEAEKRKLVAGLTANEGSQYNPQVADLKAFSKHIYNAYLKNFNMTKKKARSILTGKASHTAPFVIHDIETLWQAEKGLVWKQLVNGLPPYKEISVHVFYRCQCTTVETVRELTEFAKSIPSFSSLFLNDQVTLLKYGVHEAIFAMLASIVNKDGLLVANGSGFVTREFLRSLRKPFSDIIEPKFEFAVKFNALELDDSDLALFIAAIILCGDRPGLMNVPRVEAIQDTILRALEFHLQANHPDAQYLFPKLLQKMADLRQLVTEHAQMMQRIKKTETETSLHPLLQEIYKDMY
# Sequence of Peroxisome proliferator-activated receptor gamma (Homo sapiens) (P37231 whole entry, looked up): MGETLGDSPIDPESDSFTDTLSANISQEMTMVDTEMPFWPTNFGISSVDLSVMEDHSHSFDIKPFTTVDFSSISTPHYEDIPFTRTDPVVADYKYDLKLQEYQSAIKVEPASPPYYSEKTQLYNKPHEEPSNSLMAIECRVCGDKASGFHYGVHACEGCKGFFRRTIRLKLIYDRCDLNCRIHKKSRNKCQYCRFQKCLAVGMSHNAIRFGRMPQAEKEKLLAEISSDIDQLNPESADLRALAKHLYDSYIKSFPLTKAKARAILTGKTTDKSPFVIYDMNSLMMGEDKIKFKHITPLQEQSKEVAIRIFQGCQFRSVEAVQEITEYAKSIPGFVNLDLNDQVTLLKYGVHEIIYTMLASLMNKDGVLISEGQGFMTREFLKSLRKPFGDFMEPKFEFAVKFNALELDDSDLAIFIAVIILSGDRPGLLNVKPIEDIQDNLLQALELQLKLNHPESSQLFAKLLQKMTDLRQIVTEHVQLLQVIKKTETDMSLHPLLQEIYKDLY
# Sequence of Vitamin D3 receptor (Homo sapiens) (P11473 whole entry, looked up): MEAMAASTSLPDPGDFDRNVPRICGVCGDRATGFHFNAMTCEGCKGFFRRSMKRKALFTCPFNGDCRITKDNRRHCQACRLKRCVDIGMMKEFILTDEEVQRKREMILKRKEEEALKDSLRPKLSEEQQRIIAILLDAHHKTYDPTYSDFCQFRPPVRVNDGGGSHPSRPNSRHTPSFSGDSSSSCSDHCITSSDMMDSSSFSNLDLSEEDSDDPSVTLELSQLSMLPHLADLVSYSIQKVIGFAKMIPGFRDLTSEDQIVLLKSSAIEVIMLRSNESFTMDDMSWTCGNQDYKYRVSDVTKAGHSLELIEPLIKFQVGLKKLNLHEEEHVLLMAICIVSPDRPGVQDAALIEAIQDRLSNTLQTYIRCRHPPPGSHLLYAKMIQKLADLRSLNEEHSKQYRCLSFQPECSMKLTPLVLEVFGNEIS
Compound,Potency [1],Potency [2],outcome [3],Potency [4],Potency [5],Potency [6],outcome [7],outcome [8],Potency [9],Potency [10],outcome [11],Potency [12],Potency [13],outcome [14],outcome [15],outcome [16],Potency [17],Potency [18],Potency [19],Potency [20]
C[C@H](N)C(=O)N[C@@H](C)C(=O)NC1[C@H]2CN(c3nc4c(cc3F)c(=O)c(C(=O)O)cn4-c3ccc(F)cc3F)C[C@@H]12 (some centres not stated),inactive,inactive,inactive,inactive,inactive,inactive,inactive,inactive,–,–,–,–,–,–,–,–,–,–,–,–
CCc1c(C)[nH]c2c1C(=O)C(CN1CCOCC1)CC2 (configuration not stated),inactive,inactive,–,inactive,inactive,–,inactive,inactive,inactive,inactive,inactive,inactive,inactive,inactive,inactive,inactive,–,–,–,–
O=C(Nc1ccccc1)c1cc([N+](=O)[O-])ccc1Cl,inactive,inactive,–,inactive,inactive,inactive,–,–,–,7.7 µM (active),inactive,inactive,inactive,–,–,inactive,54.5 µM (active),inactive,–,–
S=c1[nH][nH]c(=S)s1,inactive,inactive,inactive,–,inactive,inactive,inactive,–,inactive,–,inactive,inactive,inactive,inactive,–,–,–,–,inactive,–
CC(C)(C)NCC(O)COc1ccc(NC(=O)NC2CCCCC2)cc1 (configuration not stated),inactive,inactive,inactive,inactive,inactive,–,inactive,inactive,–,inactive,inactive,inactive,inactive,inactive,inactive,inactive,–,inactive,inactive,inactive
COc1ccc(/C(C)=C/C(=O)O)c(OC)c1,inactive,inactive,inactive,inactive,inactive,–,inactive,inactive,–,inactive,inactive,inactive,inactive,–,–,–,–,–,–,–
O=C(O)c1ccc2c(c1)nc(C(=O)NC1CCN(C3CC3)CC1)n2Cc1cc(-c2ccc(Cl)s2)on1,inactive,inactive,inactive,inactive,–,inactive,–,–,inactive,inactive,inactive,inactive,inactive,–,inactive,inactive,–,–,–,3.13 µM (active)
CC1(COc2ccc(CC3SC(=O)NC3=O)cc2)CCCCC1 (configuration not stated),inactive,–,inactive,–,inactive,inactive,–,–,inactive,–,inactive,–,inactive,–,inactive,–,–,–,inactive,–
Cc1ccc(NC(=O)c2ccc(CN3CCN(C)CC3)cc2)cc1Nc1nccc(-c2cccnc2)n1,inactive,inactive,inactive,–,inactive,inactive,–,–,–,–,inactive,–,–,–,–,–,21.1 µM (active),inactive,–,–
CC(C)C/C=C(\C=O)c1ccccc1,inactive,inactive,inactive,inactive,inactive,–,inactive,inactive,inactive,inactive,inactive,inactive,inactive,inactive,–,inactive,inactive,inactive,–,inactive
CC/C=C/CCO,inactive,inactive,inactive,inactive,inactive,inactive,inactive,–,inactive,–,–,–,inactive,–,inactive,inactive,–,–,–,–
C/C(=C\C(C)CC(C)CC(C)C)C1CC(=O)OC1=O (configuration not stated),inactive,inactive,inactive,inactive,inactive,inactive,inactive,–,inactive,–,inactive,–,inactive,inactive,–,–,inactive,inactive,–,inactive
CC(=O)Nc1cccc(N)c1,inactive,inactive,inactive,–,inactive,–,inactive,inactive,inactive,–,–,inactive,inactive,inactive,–,inactive,62 µM (active),inactive,–,inactive
CC(=O)Nc1ccccc1O,–,inactive,inactive,inactive,inactive,inactive,inactive,inactive,inactive,27.3 µM (active),inactive,–,inactive,–,inactive,inactive,–,–,inactive,–
[O-][n+]1ccc(Cl)cc1,inactive,inactive,inactive,inactive,inactive,–,inactive,inactive,inactive,inactive,inactive,inactive,inactive,inactive,inactive,inactive,–,–,–,–
O=C1c2ccccc2C(=O)c2c1ccc(O)c2O,inactive,inactive,–,inactive,inactive,inactive,–,–,inactive,–,inactive,inactive,inactive,–,–,–,29.8 µM (active),inactive,–,–
O=C(c1ccco1)N1CCNCC1,inactive,inactive,–,inactive,inactive,inactive,–,–,–,inactive,inactive,inactive,inactive,inactive,inactive,inactive,–,–,–,–
Nc1ccccc1Nc1ccccc1,inactive,–,–,inactive,inactive,inactive,–,–,inactive,–,–,–,inactive,–,–,–,54.6 µM (active),–,–,43.8 µM (active)
O=C(OCCN1CCOCC1)c1cccnc1Nc1cccc(C(F)(F)F)c1,inactive,inactive,inactive,inactive,inactive,–,inactive,inactive,–,26.6 µM (active),inactive,inactive,inactive,–,–,–,–,–,–,inactive
